Laboratory results published in PubChem BioAssay (NCATS).
Values without a mark were called inactive. Results filed as inconclusive are left out. Entries that show only a call come without a potency. Calls of active or inactive are those of the source. Unless noted, calls follow the shape of the dose curve; as a rule, active = well fitted curve in the direction sought with a large enough effect in the repeat runs; inconclusive = weak or mixed curves; inactive = no such curve, though single readings can be large; an effect the other way counts as inactive or inconclusive.

Tests used:
[1] = qHTS assay for small molecule disruptors of the mitochondrial membrane potential - 1 hr assay (AID 651754; calls by dose curve; also: nearly all actives have a fitted effect of over 35% in size; also: potency is read from the fitted curve at half-maximal effect)
Procedure, shortened: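 Loss of mitochondrial potential shifts the cationic dye from red mitochondrial aggregates to green cytoplasmic monomers. Cells (HepG2) are treated with compound for 1 hr before a 30 min dye incubation at 37C.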

[2] = qHTS assay for small molecule disruptors of the mitochondrial membrane potential - 5 hr assay (AID 651755; calls by dose curve; also: nearly all actives have a fitted effect of over 40% in size; also: potency is read from the fitted curve at half-maximal effect)
Procedure, shortened: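 Read-out: ratiometric Mito-MPS fluorescence, green monomer (ex 490/em 535) vs red mitochondrial aggregate (ex 540/em 590). HepG2 cells treated 5 hr at 37C before 30 min dye loading.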

[3] = qHTS assay for environmental chemicals that activate the Aryl hydrocarbon Receptor (AhR) signaling pathway (AID 651777; active = well fitted curve in the direction sought with a large enough effect; an effect the other way counts as inactive or inconclusive; also: nearly all actives have a fitted effect of over 15% in size); settings: 1A2-DRE human hepatoma cells, luciferase, 24 h; activation: active compounds read high
Procedure, shortened: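 Measured luciferase activity, read 30 min after One-Glo addition at room temperature, from human hepatoma cells bearing a dioxin response element–CYP1A2 promoter reporter and exposed to compound for 24 hr at 37 C.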

[4] = biological target: Peroxisome proliferator-activated receptor alpha (Homo sapiens) (UniProt Q07869); assay: qHTS assay for small molecule agonists of the peroxisome proliferator-activated receptor alpha (PPARalpha) signaling pathway (AID 651778; active = well fitted curve in the direction sought with a large enough effect; an effect the other way counts as inactive or inconclusive); settings: PathHunter PPARalpha complementation, chemiluminescence, 6 h; active compounds read high
Procedure, shortened: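 Enzyme-fragment complementation assay in which ligand-bound PPARalpha translocates and forms an active enzyme that generates chemiluminescence. Cells were plated overnight, exposed to compound for 6 hr at 37 C, and then given detection reagent for 60 min at room temperature.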

[5] = qHTS assay for small molecule agonists of the antioxidant response element (ARE) signaling pathway measured by Nrf2-dependant transcriptional activity (AID 720636);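 also: HepG2 cells with an ARE-driven luciferase reporter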
Procedure, shortened: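 In HepG2 cells engineered with an Nrf2-responsive luciferase gene, ARE induction was quantified as luminescence after 16 hr compound treatment at 37 C.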

[6] = qHTS assay for small molecule antagonists of the retinoid-related orphan receptor gamma (ROR-gamma) signaling pathway - cell viability counter screen (AID 720652);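 also: CHO reporter cells with doxycycline-induced ROR-gamma expression; series mostly up to about 92 µM; compound exposure lasted 16 hr before ATP read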
Procedure, shortened: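 Steps: seed CHO cells bearing TET-inducible ROR and ROR response element-luciferase; rest 5 hr at 37 C; add compound, then doxycycline; incubate 16 hr; add CellTiter-Glo and read luminescence as ATP-based viability.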

[7] = qHTS assay for small molecule agonists of the antioxidant response element (ARE) signaling pathway measured by Nrf2-dependant transcriptional activity - cell viability counter screen (AID 720653); settings: ARE-bla HepG2 viability, CellTiter-Glo ATP luminescence, 16 h; active compounds read low
Procedure, shortened: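 ARE-bla HepG2 cells treated with compounds for 16 h at 37C; this counter screen measures viability as intracellular ATP by CellTiter-Glo luminescence after 30 min at room temperature.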

[8] = biological target: Nuclear receptor ROR-gamma (Homo sapiens) (UniProt P51449); assay: qHTS assay for small molecule antagonists of the retinoid-related orphan receptor gamma (ROR-gamma) signaling pathway (AID 651802; active = well fitted curve in the direction sought with a large enough effect; an effect the other way counts as inactive or inconclusive;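 also: CHO cells with doxycycline-induced ROR-gamma expression; series mostly up to about 92 µM; nearly all actives have a fitted effect of over 60% in size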)
Procedure, shortened: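 Steps: cells dispensed; compound or DMSO transferred by pin tool; doxycycline added to induce the ROR response element-driven luciferase; plates held 16hr at 37C; ONE-Glo added and luminescence measured.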

[9] = biological target: Tumor necrosis factor (Homo sapiens) (UniProt P01375); assay: qHTS assay to identify small molecules that stimulate Tumor Necrosis Factor-alpha (TNF-alpha) secretion (AID 651757; active = well fitted curve in the direction sought with a large enough effect in the signal ratio; the % refers to the signal ratio)
Procedure, shortened: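 Human monocytic THP-1 cells are plated, treated with compound and held at 37 C for 17 hrs. Labeled anti-TNF-alpha antibody mixture is then added; after 3 hr at room temperature, TR-FRET signal reports secreted TNF-alpha.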

[10] = qHTS assay to identify small molecules that stimulate interleukin-8 (IL-8) secretion (AID 651758; active = well fitted activation curve with a large enough effect in the signal ratio; the % refers to the signal ratio)
Procedure, shortened: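 Compounds are added to THP-1 cells (2000 per well) and left 16 hrs at 37 C. A labeled anti-IL-8 antibody pair is then added, and IL-8 secretion is measured by time-resolved FRET after 1-3 hrs at room temperature.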

Sequence of Peroxisome proliferator-activated receptor alpha (Homo sapiens) (Q07869 whole entry, looked up, the tested form may be a part): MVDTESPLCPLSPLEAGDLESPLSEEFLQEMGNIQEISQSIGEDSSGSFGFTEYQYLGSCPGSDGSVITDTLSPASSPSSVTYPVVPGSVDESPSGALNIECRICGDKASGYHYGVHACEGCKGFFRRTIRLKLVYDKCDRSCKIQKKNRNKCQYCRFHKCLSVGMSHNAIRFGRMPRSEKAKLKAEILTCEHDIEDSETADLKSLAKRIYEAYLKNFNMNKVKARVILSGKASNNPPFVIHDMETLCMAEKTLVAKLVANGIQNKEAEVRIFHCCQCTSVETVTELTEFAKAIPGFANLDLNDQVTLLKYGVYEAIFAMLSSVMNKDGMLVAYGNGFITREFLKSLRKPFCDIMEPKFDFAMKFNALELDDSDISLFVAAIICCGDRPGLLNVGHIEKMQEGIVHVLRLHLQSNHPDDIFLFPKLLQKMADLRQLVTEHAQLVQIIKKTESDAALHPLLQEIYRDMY
Sequence of Tumor necrosis factor (Homo sapiens) (P01375 whole entry, looked up): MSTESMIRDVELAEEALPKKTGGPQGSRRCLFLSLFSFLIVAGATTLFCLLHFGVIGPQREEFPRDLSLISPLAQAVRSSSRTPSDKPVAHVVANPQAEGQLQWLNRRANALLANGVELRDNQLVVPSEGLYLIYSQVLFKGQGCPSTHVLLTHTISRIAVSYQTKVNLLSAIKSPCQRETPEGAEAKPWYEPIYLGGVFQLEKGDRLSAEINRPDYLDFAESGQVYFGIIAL
Sequence of Nuclear receptor ROR-gamma (Homo sapiens) (P51449 whole entry, looked up): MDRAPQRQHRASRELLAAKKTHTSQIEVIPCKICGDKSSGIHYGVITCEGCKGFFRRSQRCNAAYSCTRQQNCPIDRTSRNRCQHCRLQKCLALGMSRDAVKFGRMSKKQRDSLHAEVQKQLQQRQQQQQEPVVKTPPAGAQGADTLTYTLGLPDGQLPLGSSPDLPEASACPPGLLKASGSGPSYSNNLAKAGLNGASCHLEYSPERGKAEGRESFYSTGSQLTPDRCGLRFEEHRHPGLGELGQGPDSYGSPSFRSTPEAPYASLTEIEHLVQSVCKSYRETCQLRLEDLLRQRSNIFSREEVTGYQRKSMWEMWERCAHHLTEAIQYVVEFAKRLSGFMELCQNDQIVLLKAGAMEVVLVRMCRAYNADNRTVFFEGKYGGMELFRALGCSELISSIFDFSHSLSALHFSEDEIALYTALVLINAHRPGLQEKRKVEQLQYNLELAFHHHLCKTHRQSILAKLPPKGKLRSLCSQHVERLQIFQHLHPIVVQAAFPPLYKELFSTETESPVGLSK

Structure (SMILES) | Potency [1] | Potency [2] | activation [3] [%] | max response [4] [%] | outcome [5] | Potency [6] | max response [7] [%] | Potency [8] | Potency [9] | Potency [10]
CCCCCCCCCCCCC1CO1 (centres undefined) | inactive | inactive | 0.974 | -4.01 | inactive | inactive | 1.04 | – | – | –
Cc1cc(C2(c3cc(C)c(O)cc3C)OS(=O)(=O)c3ccccc32)c(C)cc1O | inactive | inactive | 0.42 | -10.4 | inactive | inactive | -15.6 | inactive | – | –
NC(=O)c1ccccc1[N+](=O)[O-] | inactive | inactive | -0.127 | -0.939 | inactive | inactive | -0.414 | inactive | – | –
CC(C)CO | inactive | inactive | -1.47 | – | – | inactive | -4.27 | inactive | inactive | –
O=Cc1ccc(Cl)cc1 | inactive | inactive | – | -4.56 | inactive | inactive | 7.47 | inactive | – | inactive
O=C(O)c1ccc(Cl)cc1Cl | inactive | inactive | -0.705 | -5.53 | – | inactive | -0.648 | inactive | – | –
OCCO | inactive | inactive | 0.215 | -4.04 | inactive | inactive | -3.22 | – | – | –
C/C=C1\CC2C=CC1C2 (centres undefined) | inactive | inactive | -0.171 | -5.32 | inactive | – | -2.33 | inactive | – | –
CCNc1cc(O)ccc1C | inactive | inactive | 6.45 | -6.44 | inactive | inactive | 9.97 | inactive | – | –
CCCCC=O | inactive | inactive | – | -1.36 | inactive | inactive | -1.82 | inactive | – | inactive
Cc1cccc2cccnc12 | inactive | inactive | -0.26 | 3.59 | inactive | inactive | -7.04 | inactive | – | –
CC(C)(O)C(=O)O | inactive | inactive | – | 4.71 | inactive | inactive | 1.81 | inactive | inactive | –
CC(C)(C)OCC1CO1 (centres undefined) | inactive | inactive | 2.26 | -5.74 | – | inactive | 11 | – | inactive | –
COCCOC(=O)c1ccccc1C(=O)OCCOC | inactive | inactive | -0.057 | 2.89 | inactive | inactive | 9.02 | inactive | – | inactive
ClC/C=C/CCl | inactive | inactive | – | 1.16 | inactive | inactive | -6.38 | – | inactive | –
Cc1ccc([N+](=O)[O-])c(N)c1 | inactive | inactive | 0.147 | -3.68 | inactive | – | 6.11 | inactive | – | –
CCOc1ccc(NC(C)=O)cc1N | inactive | inactive | – | -2.02 | – | – | -8.42 | inactive | – | inactive
C=CCCC | inactive | inactive | – | -5.85 | inactive | inactive | 3.55 | – | inactive | –
CCN(CC)c1cccc(O)c1 | inactive | inactive | 4.44 | -5.23 | – | inactive | 5.34 | inactive | – | –
CC=C(Cl)Cl | inactive | inactive | -0.394 | -5.05 | inactive | inactive | -6.27 | inactive | – | –
CCCOCC(C)O (centres undefined) | inactive | inactive | 1.17 | -5.25 | inactive | inactive | 8.24 | inactive | – | –
Cc1ccc2c(c1[N+](=O)[O-])C(=O)c1ccccc1C2=O | 1.88 µM (active) | 1.33 µM (active) | – | -3.62 | – | inactive | -12.9 | inactive | inactive | –
C=C(C)C(=O)OC | inactive | inactive | 0.279 | 0.595 | inactive | inactive | 4.29 | inactive | – | –
CCNc1ccccc1 | inactive | inactive | 0.398 | -1.14 | inactive | – | -0.56 | inactive | – | –
Nc1cccc2c(=O)[nH][nH]c(=O)c12 | inactive | inactive | 0.365 | 0.513 | inactive | – | 4.98 | inactive | – | –
N#Cc1ccccc1 | inactive | inactive | – | -0.81 | inactive | inactive | 0.163 | inactive | inactive | –
